PubChem BioAssay AID1159580 (chemical genetic matrix, 2015)
Screen size: about 5,500 compounds; about 2,000 (36%) were called active. Roughly 18% stayed inconclusive and do not appear here. Cut-off read from the data, not from the text of the source: active = normalized growth mostly below about 0.91 (no sharp cut-off); inconclusive = no clear call, values can overlap the other calls; inactive = mostly above about 0.92. The list shows a part of the results.

Test: chemical genetic growth profiling, strain panel (AID 1159580);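 note: tested at 20 µM; growth read once vehicle control cultures reached saturation at 30 °C; 1 = growth at the plate median or of vehicle wells; lower values mean less growth of the strain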
Details: growth OD

Measured: normalized growth

C[C@@H]1CC2C3C[C@H](F)C4=CC(=O)C=C[C@]4(C)[C@@]3(F)[C@@H](O)C[C@]2(C)[C@@]1(O)C(=O)COC(=O)C(C)(C)C (some centres not stated)
inactive: S. cerevisiae deletion strains, locus YJR075W, strain HOC1, stronger effect = lower value 0.997 | S. cerevisiae deletion strains, locus YKL009W, strain mrt4, stronger effect = lower value 0.982 | S. cerevisiae deletion strains, locus YKL068W, stronger effect = lower value 1.01 | S. cerevisiae deletion strains, locus YKL085W, strain MDH1 (second series), stronger effect = lower value 1 | S. cerevisiae deletion strains, locus YKL085W, strain MDH1, stronger effect = lower value 1 | S. cerevisiae deletion strains, locus YKL160W, strain elf1, stronger effect = lower value 0.978 | S. cerevisiae deletion strains, locus YKL190W, strain CNB1, stronger effect = lower value 0.997 | S. cerevisiae deletion strains, locus YKR001C, strain vps1, stronger effect = lower value 0.988 | S. cerevisiae deletion strains, locus YKR026C, strain gcn3, stronger effect = lower value 0.997 | S. cerevisiae deletion strains, locus YKR091W, strain srl3, stronger effect = lower value 0.996 | S. cerevisiae deletion strains, locus YLL001W, strain dnm1, stronger effect = lower value 0.987 | S. cerevisiae deletion strains, locus YLL026W, stronger effect = lower value 0.984 | S. cerevisiae deletion strains, locus YLL041C, strain sdh2, stronger effect = lower value 1.01 | S. cerevisiae deletion strains, locus YLR027C, strain aat2, stronger effect = lower value 0.987 | S. cerevisiae deletion strains, locus YLR039C, strain RIC1, stronger effect = lower value 1.02 | S. cerevisiae deletion strains, locus YLR058C, strain SHM2, stronger effect = lower value 1.01 | S. cerevisiae deletion strains, locus YLR102C, strain apc9, stronger effect = lower value 1.01 | S. cerevisiae deletion strains, locus YLR113W, strain HOG1, stronger effect = lower value 0.969 | S. cerevisiae deletion strains, locus YLR221C, strain rsa3, stronger effect = lower value 0.99 | S. cerevisiae deletion strains, locus YLR258W, strain gsy2, stronger effect = lower value 0.995 | S. cerevisiae deletion strains, locus YLR262C, strain YPT6 (second series), stronger effect = lower value 0.98 | S. cerevisiae deletion strains, locus YLR262C, strain YPT6, stronger effect = lower value 0.977 | S. cerevisiae deletion strains, locus YLR268W, strain sec22, stronger effect = lower value 0.984 | S. cerevisiae deletion strains, locus YLR320W, strain mms22, stronger effect = lower value 0.975 | S. cerevisiae deletion strains, locus YLR330W, strain CHS5, stronger effect = lower value 1.01 | S. cerevisiae deletion strains, locus YLR342W, strain FKS1 (second series), stronger effect = lower value 1.03 | S. cerevisiae deletion strains, locus YLR342W, strain FKS1, stronger effect = lower value 0.978 | S. cerevisiae deletion strains, locus YLR357W, strain rsc2, stronger effect = lower value 0.979 | S. cerevisiae deletion strains, locus YLR370C, strain arc18, stronger effect = lower value 0.987 | S. cerevisiae deletion strains, locus YLR371W, strain rom2, stronger effect = lower value 1.01 | S. cerevisiae deletion strains, locus YLR384C, strain iki3, stronger effect = lower value 0.987 | S. cerevisiae deletion strains, locus YLR418C, strain cdc73, stronger effect = lower value 1.03 | S. cerevisiae deletion strains, locus YML016C, strain PPZ1, stronger effect = lower value 1 | S. cerevisiae deletion strains, locus YML032C, strain rad52, stronger effect = lower value 1 | S. cerevisiae deletion strains, locus YML120C, strain ndi1, stronger effect = lower value 0.999 | S. cerevisiae deletion strains, locus YML124C, strain tub3, stronger effect = lower value 1 | S. cerevisiae deletion strains, locus YMR058W, strain fet3, stronger effect = lower value 1.01 | S. cerevisiae deletion strains, locus YMR078C, strain ctf18, stronger effect = lower value 1.01 | S. cerevisiae deletion strains, locus YMR125W, strain sto1, stronger effect = lower value 1.01 | S. cerevisiae deletion strains, locus YMR129W, stronger effect = lower value 0.988 | S. cerevisiae deletion strains, locus YMR205C, strain PFK2, stronger effect = lower value 0.977 | S. cerevisiae deletion strains, locus YMR223W, strain ubp8, stronger effect = lower value 1.04 | S. cerevisiae deletion strains, locus YMR231W, strain pep5, stronger effect = lower value 0.998 | S. cerevisiae deletion strains, locus YMR263W, strain SAP30, stronger effect = lower value 1.01 | S. cerevisiae deletion strains, locus YMR307W, strain GAS1, stronger effect = lower value 0.95 | S. cerevisiae deletion strains, locus YNL067W, strain RPL9B, stronger effect = lower value 0.998 | S. cerevisiae deletion strains, locus YNL071W, strain lat1, stronger effect = lower value 1 | S. cerevisiae deletion strains, locus YNL183C, strain NPR1, stronger effect = lower value 0.962 | S. cerevisiae deletion strains, locus YNL209W, strain ssb2, stronger effect = lower value 0.996 | S. cerevisiae deletion strains, locus YNL233W, strain BNI4, stronger effect = lower value 1.01 | S. cerevisiae deletion strains, locus YNL248C, strain rpa49, stronger effect = lower value 1.01 | S. cerevisiae deletion strains, locus YNL250W, strain rad50, stronger effect = lower value 1.02 | S. cerevisiae deletion strains, locus YNL271C, strain bni1, stronger effect = lower value 1.01 | S. cerevisiae deletion strains, locus YNL298W, strain CLA4, stronger effect = lower value 0.998 | S. cerevisiae deletion strains, locus YNL307C, strain MCK1, stronger effect = lower value 1.02 | S. cerevisiae deletion strains, locus YNL322C, strain KRE1 (second series), stronger effect = lower value 1 | S. cerevisiae deletion strains, locus YNR049C, strain mso1, stronger effect = lower value 0.998 | S. cerevisiae deletion strains, locus YNR052C, strain pop2, stronger effect = lower value 0.998 | S. cerevisiae deletion strains, locus YOL012C, strain htz1 1.17 | S. cerevisiae deletion strains, locus YOL147C, strain pex11, stronger effect = lower value 1.01 | S. cerevisiae deletion strains, locus YOR001W, strain rrp6, stronger effect = lower value 0.98 | S. cerevisiae deletion strains, locus YOR061W, strain CKA2, stronger effect = lower value 1 | S. cerevisiae deletion strains, locus YOR069W, strain VPS5, stronger effect = lower value 1.01 | S. cerevisiae deletion strains, locus YOR070C, strain gyp1, stronger effect = lower value 0.999 | S. cerevisiae deletion strains, locus YOR080W, strain dia2, stronger effect = lower value 0.979 | S. cerevisiae deletion strains, locus YOR083W, strain WHI5, stronger effect = lower value 0.982 | S. cerevisiae deletion strains, locus YOR106W, strain vam3, stronger effect = lower value 0.987 | S. cerevisiae deletion strains, locus YOR136W, strain idh2, stronger effect = lower value 1.01 | S. cerevisiae deletion strains, locus YOR144C, strain elg1, stronger effect = lower value 1 | S. cerevisiae deletion strains, locus YOR184W, strain ser1, stronger effect = lower value 1.04 | S. cerevisiae deletion strains, locus YOR231W, strain MKK1, stronger effect = lower value 0.976 | S. cerevisiae deletion strains, locus YOR265W, strain rbl2, stronger effect = lower value 0.99 | S. cerevisiae deletion strains, locus YOR270C, strain vph1, stronger effect = lower value 1.01 | S. cerevisiae deletion strains, locus YOR290C, strain snf2, stronger effect = lower value 0.997 | S. cerevisiae deletion strains, locus YOR316C, strain cot1, stronger effect = lower value 1.01 | S. cerevisiae deletion strains, locus YPL051W, strain arl3, stronger effect = lower value 0.978 | S. cerevisiae deletion strains, locus YPL055C, strain LGE1, stronger effect = lower value 0.999 | S. cerevisiae deletion strains, locus YPL078C, strain atp4, stronger effect = lower value 0.974 | S. cerevisiae deletion strains, locus YPL106C, strain sse1, stronger effect = lower value 0.946 | S. cerevisiae deletion strains, locus YPL240C, strain hsp82, stronger effect = lower value 1 | S. cerevisiae deletion strains, locus YPL256C, strain CLN2, stronger effect = lower value 0.992 | S. cerevisiae deletion strains, locus YPR119W, strain clb2, stronger effect = lower value 1.01 | S. cerevisiae deletion strains, locus YPR141C, strain kar3, stronger effect = lower value 1 | S. cerevisiae deletion strains, locus YPR163C, strain tif3, stronger effect = lower value 1 | S. cerevisiae deletion strains, locus YPR167C, strain met16, stronger effect = lower value 1.01 | S. cerevisiae deletion strains, strain wtn01, stronger effect = lower value 1 | S. cerevisiae strains, strain wild type, stronger effect = lower value 0.995
